From PubChem BioAssay AID841 (Emory University Molecular Libraries Screening Center, 2007)
The whole screen tested about 140,000 compounds, of which about 2,100 (1.5%) were called active. Rule as the data show it: active = protection mostly above about 24% (no sharp cut-off); inactive = mostly below about 26%. The list comes from a sample in which actives are over-represented; it also holds similar structures and randomly drawn compounds.

Experiment: blockers of measles virus-induced cell death – single point, MLSMR library, absorbance, measles RdRp inhibitor project, primary screen (AID 841)
Conditions: Measles virus-infected cells, CPE protection, at 4 µM, active compounds read high

| Compound | protection (pct of control) |
| --- | --- |
| COC(=O)c1sc(NC(=O)c2csc3c2CCCC3)nc1C | 49.9% (active) |
| CCCCCCOC(=O)NCC(O)c1ccccc1 (centres undefined) | 31.3% (active) |
| CCn1c(C(C)NC(=O)c2ccc(C)cc2)n[nH]c1=S (centres undefined) | 13.2% (inactive) |
| CCc1cc(-c2n[nH]c(=S)n2CC(C)C)cs1 | 1.82% (inactive) |
| CN(Cc1ccccc1)C(=O)COC(=O)c1ccccc1Nc1ccccc1 | 18.6% (inactive) |
| CCCCCOC(=O)NCCOC(=O)Nc1ccc(C(=O)OCC)cc1 | 3.01% (inactive) |
| COc1ccc(S(=O)(=O)NC(C)C)cc1C(=O)NC1CCCCC1 | 6.76% (inactive) |
| CCOC(=O)CNC(=O)/C=C/c1c(Cl)cccc1Cl | 1.29% (inactive) |
| Cc1cc(NC(=O)CSc2nnc(-c3ccc(Cl)s3)o2)no1 | 86.1% (active) |
| CC(C)(C)NC(=O)CN(Cc1cccs1)C(=O)CNS(=O)(=O)c1ccccc1 | 4.11% (inactive) |
| COCCCNC(=S)NC(=O)c1ccccc1 | 11.7% (inactive) |
| Cc1nnc(SCC(=O)N/N=C/c2cn(-c3ccccc3)nc2-c2ccc(F)cc2)n1-c1ccccc1 | 50.4% (active) |
| O=C(Nc1ccn(Cc2ccccc2)n1)c1n[nH]c([N+](=O)[O-])c1Cl | 4.93% (inactive) |
| O=C(N/N=C/c1cc([N+](=O)[O-])ccc1O)/C(=C\c1cccs1)NC(=O)c1ccccc1 | 3.64% (inactive) |
| O=C(N/N=C\c1ccc(Br)cc1)c1ccc(Cn2cccn2)o1 | 5.4% (inactive) |
| CCCCCOc1ccc(/C=C/C(=O)NCCc2nc3ccccc3[nH]2)cc1OC | 1.18% (inactive) |
| Cc1cc(NS(=O)(=O)c2ccc(NC(=S)NC(=O)c3ccc(F)cc3Cl)cc2)no1 | 9.68% (inactive) |
| Nc1nc(NC(=O)/C=C/c2ccccc2)nn1-c1ccccc1 | 3.85% (inactive) |
| O=C(CN1CCc2ccccc21)NC(c1ccccc1)c1ccccc1 | 11.6% (inactive) |
| CCOc1ccccc1C1C(C(=O)OC)=CN(C)C=C1C(=O)OC | 48.9% (active) |
| COc1ccc(Cl)cc1C(=O)NCc1cn(C)nc1C | 42.3% (active) |
| COc1cc(/C=N\NC(=O)c2nonc2N)c(OC)cc1Br | 4.84% (inactive) |
| CCOC(=O)C1=C(N)N(c2ccc(C)cc2)C2=C(C(=O)CCC2)C1c1cccs1 (centres undefined) | 20.1% (inactive) |
| OC(CN=c1sc2ccccc2n1CC(O)COc1ccccc1)COc1ccccc1 (centres undefined) | 44.8% (active) |

| Compound | protection (pct of control) |
| --- | --- |
| CCCCC(NS(=O)(=O)c1ccc(C)cc1)C(=O)Oc1ccc2c3c(c(=O)oc2c1)CCC3 (centres undefined) | 9.68% (inactive) |
| Cc1nn(-c2ccccc2)c(Cl)c1C(=O)Nc1ccccc1 | 5.22% (inactive) |
| Cn1nccc1CNC(=O)c1ccnn1C | 24.5% (inactive) |
| O=C(CN1CCCCCC1)N1c2ccccc2Sc2ccc(C(F)(F)F)cc21 | 27.8% (active) |
| COc1ccc(F)cc1S(=O)(=O)Nc1ccc2c(c1)OCO2 | 5.59% (inactive) |
| CC1CCCN(S(=O)(=O)c2ccc(N(C(=O)c3cnccn3)C(C(=O)NC3CCCCC3)c3cccs3)cc2)C1 (centres undefined) | 5.77% (inactive) |
| CCCSc1nc2c(c(=O)n(C)c(=O)n2C)n1Cc1ccc(C)cc1 | 16.6% (inactive) |
| CCOc1ccc(-c2n[nH]c(=S)n2/N=C/c2cc3c(cc2[N+](=O)[O-])OCO3)cc1 | 2.01% (inactive) |
| Cc1ccc2[nH]c(C(=O)O)c(NC(=O)c3ccccc3[N+](=O)[O-])c2c1 | 14.1% (inactive) |
| CCn1cc(CNC(=O)c2cc([N+](=O)[O-])c(C)c([N+](=O)[O-])c2)cn1 | 3.52% (inactive) |
| COC(=O)c1sccc1NC(=O)c1csc2c1CCCC2 | 9.63% (inactive) |
| CCn1c2ccccc2c2cc(NC(=O)COC(=O)c3ccccc3Br)ccc21 | 15.5% (inactive) |
| O=C(N/N=C/c1ccc2c(c1)OCO2)c1ccc(Cn2cc([N+](=O)[O-])cn2)o1 | 18.3% (inactive) |
| c1n[nH]c(NCc2ccc3c(c2)OCO3)n1 | 47.6% (active) |
| COc1ccc(NC(=O)CN(Cc2ccccc2)S(C)(=O)=O)cc1OC | 34.5% (inactive) |
| COc1ccccc1CC(=O)Nc1ccc([N+](=O)[O-])cc1OC | 14.5% (inactive) |
| COc1cc(/C=C(/NC(=O)c2ccc(Cl)cc2Cl)C(=O)O)cc(OC)c1OC | 8.92% (inactive) |
| COc1ccc(Oc2c(Cl)cnn(-c3ccccc3)c2=O)cc1 | 42.2% (active) |
| Cn1c2c(c(=O)n(C)c1=O)C1c3ccccc3OCC1C(C)(C)O2 (centres undefined) | 12.9% (inactive) |
| CC(=O)COc1ccc2c(-c3ccccc3)cc(=O)oc2c1 | 68.7% (active) |
| COc1ccc(CN2C(=O)CC(Cc3ccc(C)cc3)C2=O)cc1OC (centres undefined) | 7.23% (inactive) |
| C/C(=N/NC(=S)Nc1ccccc1)c1ccc2c(c1)OCO2 | 20.8% (inactive) |
| Fc1ccc(CNCc2ccc(Br)cc2)cc1 | 8.72% (inactive) |
| COc1ccc([C@H]2[C@H](C(C)=O)N3N=Cc4ccccc4C3C23C(=O)OC(C)(C)OC3=O)cc1 (some centres undefined) | 9.43% (inactive) |

| Compound | protection (pct of control) |
| --- | --- |
| Cc1ccc(-c2nc3c(cnn3-c3ccccc3)c(=O)o2)cc1 | 8.52% (inactive) |
| O=C(Cn1c(=O)n(Cc2ccco2)c(=O)c2ccccc21)NCC1CCCO1 (centres undefined) | 42.5% (active) |
| CCCc1ccc(-c2csc(NC(=O)Cc3cccs3)n2)cc1 | 25% (inactive) |
| COC(=O)c1ccc(C(=O)OC)c(NC(=S)N2CCCCC2)c1 | 5.41% (inactive) |
| Cc1cc(C)nc(SC2CCCCC2NS(=O)(=O)c2ccc(Cl)cc2)n1 (centres undefined) | 24.5% (inactive) |
| COc1ccccc1Oc1ccc(N/C=C2/CCCC2=O)cc1 | 24.8% (inactive) |
| Cc1noc(/C=C/c2ccco2)c1S(=O)(=O)N1CCC(C(=O)Nc2ccc(Cl)cn2)CC1 | 7.95% (inactive) |
| O=C(COc1ccc2oc3c(c2c1)CCCC3)Nc1ccccn1 | 9.54% (inactive) |
| COC(=O)c1ccc(C(=O)OC)c(NC(=S)N2CCN(c3cc(Cl)ccc3C)CC2)c1 | 6.62% (inactive) |
| CC1(C)CCc2nc(SCc3ccccc3)c(C#N)cc2C1 | 17.7% (inactive) |
| Cc1cc(=O)n2nc(N3CCCC(C(=O)NCCC4=CCCCC4)C3)sc2n1 (centres undefined) | 38.4% (active) |
| O=S(=O)(c1ccc(F)cc1)N1CCN(C(=S)NCc2ccco2)CC1 | 18.5% (inactive) |
| O=C(COC(=O)c1ccccc1)Nc1ccccc1Sc1ccccc1 | 6.19% (inactive) |
| CCOCCCNC(=O)C(NC(=O)c1ccc(=O)[nH]c1)c1ccc(Cl)cc1 (centres undefined) | 30.2% (active) |
| Cc1cccc(C(=O)NC(=S)N2CCN(c3ccc([N+](=O)[O-])cc3)CC2)c1 | 6.39% (inactive) |
| CC(=O)Nc1ccc(S(=O)(=O)NC2(C(F)(F)F)C(=O)Nc3c2c(=O)[nH]c(=O)n3Cc2ccccc2)cc1 (centres undefined) | 10.5% (inactive) |
| O=C(NC(CC(=O)N1CCN(c2ccccc2)CC1)c1ccccc1)c1ccccc1Cl (centres undefined) | 5.39% (inactive) |
| COCCOC(=O)c1c(C)oc2cc(Br)c(OCC(N)=O)cc12 | 16.4% (inactive) |
| COC(=O)Cc1ccc(OCC(=O)Nc2ccc(OC(F)(F)F)cc2)cc1 | 9.11% (inactive) |
| CS(=O)(=O)c1ccc2nc(NC(=O)CN3CCCCCC3)sc2c1 | 4.57% (inactive) |
| Cc1cc(OC(=O)c2c(Cl)cccc2Cl)nc(C)n1 | 8.28% (inactive) |
| CC1(C)C(C=C(Cl)Cl)C1C(=O)N(Cc1ccc(Cl)cc1)C1CCS(=O)(=O)C1 (centres undefined) | 9.24% (inactive) |
| N#Cc1c(-c2ccc(F)cc2)cc(C2CC2)nc1SCC(=O)c1cccs1 | 17.3% (inactive) |
| CCC1S/C(=N/N=C/c2ccco2)NC1=O (centres undefined) | 7.36% (inactive) |

| Compound | protection (pct of control) |
| --- | --- |
| CCCCc1cc2c(s1)CCCC/C2=N/O | 5.03% (inactive) |
| Cc1cc([N+](=O)[O-])c(-c2ccc(/C=N/n3cnnc3)o2)cc1Cl | 33.8% (inactive) |
| O=C(CN1C(=O)/C(=C\c2ccccc2F)SC1=S)Nc1nc2ccccc2s1 | 6.1% (inactive) |
| COc1ccc([N+](=O)[O-])cc1NC(=O)CCc1ccccc1 | 101% (active) |
| COc1cc(OC)c(C(=O)Nc2ccccc2-c2ccccc2)cc1OC | 39.7% (inactive) |
| Cn1ncc2c(NNC(=O)Cc3cccc4ccccc34)ncnc21 | 26.4% (active) |
| CCN=C1S/C(=C\c2cc(Br)ccc2OCC(=O)OCC)C(=O)N1CC | 4.59% (inactive) |
| CN(CC(=O)Nc1ccc(N2CCOCC2)cc1)CC(=O)Nc1ccccc1[N+](=O)[O-] | 21% (inactive) |
| Cc1ccc(S(=O)(=O)NCC(=O)N(CC(=O)NC2CCCCC2)Cc2ccco2)cc1 | 39.7% (inactive) |
| CCCCCC(=O)Nc1ccc(C(=O)N/N=C/c2ccc([N+](=O)[O-])cc2)cc1 | 25.1% (inactive) |
| COc1ccc(NC(=O)CSc2nnc(-c3cccs3)n2Cc2ccco2)cc1OC | 5.61% (inactive) |
| Cc1c(C(=O)Nc2cccc(Cl)c2)cn2c(nc3ccccc32)c1C#N | 8.24% (inactive) |
| COc1ccc(NC(=O)Nc2ccc3nc(C)c(C)nc3c2)cc1 | 2.45% (inactive) |
| CC1(C)CC(=O)C(C=NCCC2=CCCCC2)=C(O)C1 | 36.1% (active) |
| COC(=O)C(C)Sc1nc2c(c(=O)n(C)c(=O)n2C)n1Cc1cccc(C)c1 (centres undefined) | 13.3% (inactive) |
| CCC(C)(C)C1CCC(=NNC(=O)c2ccc(Br)o2)CC1 (centres undefined) | 39% (active) |
| COCc1c(C(=O)N/N=C/C2CC=CCC2)nnn1-c1nonc1N (centres undefined) | 5.58% (inactive) |
| COc1ccc(NC(=O)CN2C(=O)C(c3ccccc3)=NC23CCCCCC3)cc1OC | 12% (inactive) |
| CCCCc1ccc(NC(=S)N2CCCC(CO)C2)cc1 (centres undefined) | 11.5% (inactive) |
| COc1cccc2c1OCC1COc3c(c(=O)n(C)c(=O)n3C)C21 (centres undefined) | 23.9% (inactive) |
| Cc1ccc(N(C(=O)C(F)(F)F)C(C(=O)NC2CCCCC2)c2ccncc2)cc1C (centres undefined) | 29.7% (inactive) |
| CCOc1ccc(S(=O)(=O)N2CCCCCC2)c2ccccc12 | 3.16% (inactive) |
